# Data as given in PubChem BioAssay.
# Activity calls are given as the source filed them.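 How the source made its calls, unless noted: active means fluorescence slope after compound addition differing from the mean of all screened samples at 99.7% confidence, in either direction; inactive means the rest.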
# Columns and labels:
# [1] = inhibitors of TNFa-induced NFkB p65 translocation, primary screen, imaging, HUVEC, MLSMR starter and 10KST1 sets (AID 438;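 active means inhibition above 20% together with a positive visual image hit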;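 further: compound added about 3h40 before a 20 min TNFalpha stimulation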;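 on inhibition: signal is the nuclear over cytoplasmic p65 intensity ratio per well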); conditions: HUVEC TNFa-induced p65 nuclear translocation; cell count: measured here: nuclei count (cytotoxicity indicator), at 2.08 µM; inhibition: at 2 µM, stronger effect = higher value, 0% TNFa-plus-vehicle, 100% no-TNFa wells
# [2] = inhibitors of mutant huntingtin aggregation, primary screen, imaging, exon1htt(103Q)mCFP cells, high-content imaging (AID 483;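 active means visual image review flags a hit and inhibition of aggregation exceeds 20%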;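 further: compound exposure lasted 3 days before fixation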;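 on nuclei count: percent of the per-plate median nuclei count of sample wells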); conditions: exon1htt(103Q)mCFP cell line, aggregate imaging, at 2 µM; inhibition of aggregation: stronger effect = higher value; nuclei count: measured here: cell count, toxicity
# [3] = inhibitors of E-selectin induction by TNFa, primary screen, imaging, HUVEC, immunofluorescence, MLSMR starter and 10KST1 sets (AID 487;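 active means visually confirmed hit in the image check and inhibition above 20%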;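 on inhibition: signal is fraction of cell area covered by stained E-selectin grains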;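 on nuclei count: 100% = median nuclei count of all wells on the same plate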); conditions: HUVEC TNFalpha-induced E-selectin immunofluorescence imaging, at 2 µM; inhibition: stronger effect = higher value; nuclei count: measured here: cell number, toxicity
# [4] = biological target: Voltage-gated potassium channel subunit beta-2 (Rattus norvegicus) (UniProt P62483); experiment: KvBeta enzyme negative modulators, primary screen, biochemical, NADPH fluorescence (AID 622;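 active means fluorescence slope higher than the sample average by over 3 SD, cut at about -0.22 in these data, passing the limit was not always enough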;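 further: slope of raw intensity against log time taken from 70 to 1610 s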); conditions: recombinant KvBeta, 4-cyanobenzaldehyde reduction, at 10 µM, stronger effect = higher value
# Chain of Voltage-gated potassium channel subunit beta-2 (Rattus norvegicus) (P62483 whole entry, looked up): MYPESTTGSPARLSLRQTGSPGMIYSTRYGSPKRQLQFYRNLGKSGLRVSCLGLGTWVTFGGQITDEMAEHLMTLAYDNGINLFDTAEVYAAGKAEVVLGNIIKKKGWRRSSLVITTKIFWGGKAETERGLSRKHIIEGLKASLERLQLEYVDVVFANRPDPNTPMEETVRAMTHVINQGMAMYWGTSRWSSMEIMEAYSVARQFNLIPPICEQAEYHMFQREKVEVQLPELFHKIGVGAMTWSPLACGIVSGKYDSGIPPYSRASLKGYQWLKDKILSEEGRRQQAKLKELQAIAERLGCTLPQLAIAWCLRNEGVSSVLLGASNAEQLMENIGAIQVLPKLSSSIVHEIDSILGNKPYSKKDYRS
# [5] = biological target: Voltage-gated potassium channel subunit beta-2 (Rattus norvegicus) (UniProt P62483); experiment: KvBeta positive modulators, primary screen, biochemical, NADPH fluorescence (AID 623;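 active means NADPH fluorescence slope more negative than the mean of all samples by about 3 SD, 99.7% confidence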;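 further: fluorescence intensity change per second fitted from 20 to 320 s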); conditions: Recombinant KvBeta, NADPH fluorescence decrease slope, 10 min; at 10 µM; stronger effect = lower value
# [6] = biological target: Alpha-2C adrenergic receptor (Homo sapiens) (UniProt P18825); experiment: modulators of alpha2C/GIRK thallium flux, primary screen, cell-based, HEK293 alpha2C/GIRK1/2 (AID 624); conditions: thallium flux BTC fluorescence, at 10 µM, actives lie on both sides;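 further: slope of fluorescence ratio to pre-addition baseline per second over 15 to 24 s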
# Chain of Alpha-2C adrenergic receptor (Homo sapiens) (P18825 whole entry, looked up): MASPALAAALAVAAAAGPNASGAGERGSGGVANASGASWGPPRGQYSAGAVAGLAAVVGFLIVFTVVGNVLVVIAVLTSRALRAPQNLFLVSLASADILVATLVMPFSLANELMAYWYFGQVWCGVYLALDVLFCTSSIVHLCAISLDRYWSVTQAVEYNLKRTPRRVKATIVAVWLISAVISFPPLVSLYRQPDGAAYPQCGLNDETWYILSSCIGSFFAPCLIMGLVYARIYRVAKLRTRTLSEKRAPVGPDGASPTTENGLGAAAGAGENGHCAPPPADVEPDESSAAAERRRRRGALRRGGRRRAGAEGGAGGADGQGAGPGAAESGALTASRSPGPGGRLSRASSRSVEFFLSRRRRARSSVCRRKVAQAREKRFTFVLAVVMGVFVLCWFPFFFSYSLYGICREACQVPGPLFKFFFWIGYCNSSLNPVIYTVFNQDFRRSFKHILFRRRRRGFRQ
# [7] = inhibitors of Sendai virus-induced IRF3 signaling, primary screen, TLR/RLR signaling modifier project, cell-based, Sendai virus stimulus, luciferase, 10K MLSCN set (AID 602276;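 active means inhibition at or above 50% at 10 µM; inactive means inhibition below 50%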;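 further: firefly luciferase from ISG56 promoter only with Renilla not read in this screen; 0% = Sendai virus plus DMSO and 100% = medium plus DMSO without virus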); conditions: HEK293 RL24 IRF3 luciferase reporter, at 10 µM, stronger effect = higher value
# [8] = inhibitors of poly I:C-induced TLR3 signaling, primary screen, cell-based, poly I:C stimulus, luciferase, 10K MLSCN set (AID 602277;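 active means inhibition of the reporter signal at or above 50%; inactive means inhibition below 50%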); conditions: HEK293-TLR3 RL24 IRF3 luciferase reporter, at 10 µM, stronger effect = higher value
SMILES,cell count [1],inhibition [1],inhibition of aggregation [2],nuclei count [2],inhibition [3],nuclei count [3],fluorescence slope [4],NADPH fluorescence slope [5],slope [6],inhibition [7],inhibition [8]
O=C(COc1ccccc1Cl)NCc1ccco1,310,-13% (inactive),7.5% (inactive),92.3%,-27.9% (inactive),115%,-0.488 (inactive),-3e-05 (inactive),0.00673 (inactive),-22.9% (inactive),-43.3% (inactive)
C/C=C/CSc1nc2c(c(=O)[nH]c(=O)n2C)n1Cc1ccc(C)cc1,693,-6.9% (inactive),-5% (inactive),116%,-43.7% (inactive),112%,-0.542 (inactive),-3.9e-05 (inactive),0.0074 (inactive),-3.97% (inactive),18.2% (inactive)
Cc1cc(Nc2ccccc2N2CCOCC2)n2ncnc2n1,226,2% (inactive),13.7% (inactive),89%,-16.1% (inactive),97%,-0.588 (inactive),7.3e-06 (inactive),0.00567 (inactive),21.9% (inactive),44.1% (inactive)
Cc1c(NC2=NC3(CCCCC3)Cc3ccccc32)c(=O)n(-c2ccccc2)n1C,716,-5.3% (inactive),6.1% (inactive),101%,59.1% (active),72.3%,-0.354 (inactive),-6.6e-05 (inactive),0.00622 (inactive),13.1% (inactive),21.6% (inactive)
Cc1cc2ncn(C(=O)c3c(-c4ccccc4)noc3C)c2cc1C,202,-15.9% (inactive),-7.9% (inactive),85.7%,25.9% (inactive),99.7%,-0.433 (inactive),-2.6e-06 (inactive),0.00548 (inactive),5.72% (inactive),18.2% (inactive)
CCOc1ccc(Cc2nn[nH]n2)cc1,663,-3.2% (inactive),10.3% (inactive),90.5%,-38.6% (inactive),141%,-0.47 (inactive),-0.000245 (inactive),0.00563 (inactive),9.13% (inactive),16.7% (inactive)
Cc1cc(C)n(CCc2nc(-c3cccs3)cs2)n1,587,-10.1% (inactive),-5.8% (inactive),98.6%,-52.1% (inactive),112%,-0.603 (inactive),-5.2e-07 (inactive),0.00641 (inactive),-6.14% (inactive),-42.1% (inactive)
